ssDAF12 agonist: activators of S. stercoralis DAF-12 nuclear receptor | HEK293 ssDAF-12/GRIP1 lit1-tk-luc reporter, luminescence; % of 3 µM dafachronic acid response | activation, % at 6.8 µM | 370,000 tested, 1% active;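 active means activation above the mean over all tested compounds plus 3 SD, cut at about 0.9% in these data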;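 further: 0% = DMSO-only wells and 100% = 3 µM delta7-dafachronic acid wells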
hgDAF12 agonist: agonists of H. glycines DAF-12 nuclear receptor; HEK293 GAL4-hgDAF12 UAS-luciferase reporter, agonist luminescence; normalized to butyrate control; activation, % at 6.8 µM; 370,000 tested, 1.8% active; AID 687014;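 active means activation above a cutoff set at the mean of all screened compounds plus 3 SD, cut at about 10% in these data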;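 further: 0% = DMSO wells and 100% = sodium butyrate wells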
DAX1 inh-1: NR0B1 (DAX1) inhibition; P51843; HEK293 Gal4-DAX1 luciferase reporter, luminescence; inhibition, % at 6.75 µM; 340,000 tested, 0.99% active; AID 504766;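 active means inhibition above the mean over all tested compounds plus 3 SD, cut at about 4.2% in these data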;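 further: 0% = DAX1-transfected cells with DMSO and 100% = empty-vector control cells with DMSO; inhibition shows as a rise in luminescence from relieved DAX1 repression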
DAX1 inh-2: blocks DAX1 repression of SF-1 activated StAR promoter | HEK293T StAR-luciferase reporter, SF-1/DAX-1 repression relief | inhibition, % at 6.8 µM | 370,000 tested, 1.1% active | AID 652010;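 active means inhibition above the mean over all tested compounds plus 3 SD, cut at about 3.6% in these data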;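 further: 0% = DAX-1 cells with DMSO and 100% = cells lacking DAX-1 with DMSO; higher inhibition means more luminescence from relief of DAX-1 repression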
AHR activator: human AHR activation | P35869 | AHR-responsive luciferase reporter cells, luminescence | activation, % at 5 µM | 320,000 tested, 2.5% active; in the data active means activation above about 47%;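 further: 0% = vehicle wells and 100% = reference agonist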
hcDAF-12 act: activates DAF-12 receptor from parasite H. contortus; HEK293 hcDAF-12 lit1-tk-luc reporter, luminescence; 0% DMSO, 100% Δ7-dafachronic acid; activation, % at 6.8 µM; 370,000 tested, 1.4% active; AID 652067;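 active means activation above the mean of all tested compounds plus 3 SD, cut at about 5.5% in these data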;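 further: 100% = response to 3 µM Δ7-dafachronic acid high control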
AHR act confirm: confirmation of human aryl hydrocarbon receptor activators | shares compounds with AHR activator | human cells, AHR-responsive luciferase reporter, luminescence | activation, % at 9 µM | 2,300 tested, 87% active | AID 2845; in the data active means activation above about 49%;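 further: HepG2 hepatoma cells carrying a DRE-driven firefly luciferase reporter; 0% = vehicle wells and 100% = reference agonist wells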
PXR counter: activates human PXR in AHR activator counter-screen | shares compounds with AHR activator | cell-based PXR reporter, luciferase luminescence | activation, % at 11.6 µM | 2,300 tested, 88% active; in the data active means activation above about 11%;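 further: human hepatoma DPX-2 cells expressing full-length human PXR; 0% = DMSO and 100% = reference agonist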
Target sequence (O75469 whole entry, looked up): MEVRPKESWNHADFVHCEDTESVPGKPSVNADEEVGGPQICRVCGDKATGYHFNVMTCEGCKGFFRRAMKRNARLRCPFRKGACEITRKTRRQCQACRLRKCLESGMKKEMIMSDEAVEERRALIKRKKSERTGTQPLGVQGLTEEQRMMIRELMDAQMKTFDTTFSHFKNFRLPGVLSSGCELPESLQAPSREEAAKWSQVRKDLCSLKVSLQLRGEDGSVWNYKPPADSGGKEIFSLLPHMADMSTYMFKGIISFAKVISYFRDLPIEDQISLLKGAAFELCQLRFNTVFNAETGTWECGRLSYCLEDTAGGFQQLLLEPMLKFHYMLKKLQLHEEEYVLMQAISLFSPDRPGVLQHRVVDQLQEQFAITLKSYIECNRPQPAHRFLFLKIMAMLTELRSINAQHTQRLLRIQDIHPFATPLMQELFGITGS
An asterisk follows results filed as active; . = no result shown. Shown are actives, neighbours in structure and some others; about 5.7% of the full set was active somewhere.

SMILES | ssDAF12 agonist | hgDAF12 agonist | DAX1 inh-1 | DAX1 inh-2 | AHR activator | hcDAF-12 act | AHR act confirm | PXR counter
CCn1c(=O)c([N+](=O)[O-])c(NCCCn2ccnc2)c2ccccc21 | -2 | 0 | 2 | 0 | 101* | 1 | 93* | 52*
COc1ccc(/C=N/NC(=O)c2ccc(NC(C)=O)cc2)cc1COc1ccc(F)cc1F | -2 | -8 | 1 | 0 | 18 | -5 | . | .
COc1ccc2nc(C)cc(N/N=C/c3ccccc3)c2c1 | . | . | 0 | . | 142* | . | 96* | 2
Cc1ccc(/C=N/NC(=O)CSc2nc3ccccc3n2C)s1 | -1 | -1 | -1 | -1 | 108* | 1 | 92* | 52*
CCNC(=O)c1ccc(CSc2nc3ccccc3s2)cc1 | 0 | 4 | 2 | -1 | 44 | -1 | . | .
COc1cc(C(=O)Nc2ccc3ccccc3c2)cc(OC)c1OC | -1 | 5 | . | -1 | . | 1 | . | .
Cc1ccc(/C(O)=C2\C(=O)C(=O)N(C)C2c2ccccc2[N+](=O)[O-])cc1 (stereo unspecified) | 0 | 2 | 4 | 0 | 43 | 5 | . | .
COc1ccccc1C(=O)Nc1ccc(-c2nnn(CC(=O)NCc3ccco3)n2)cc1 | -1 | 2 | 1 | 0 | 130* | -1 | 135* | 29*
Cc1nc(C(=O)NCC(=O)c2ccccc2)c(C(F)(F)F)o1 | -1 | 1 | 2 | 0 | 0 | 0 | . | .
O=Cc1coc([B-](F)(F)F)c1 | -1 | -3 | . | 0 | . | 1 | . | .
Cc1ccc(S(=O)(=O)N2CCCC2)cc1C(=O)NCC(C)(C)N1CCOCC1 | -1 | 2 | 0 | 0 | -1 | -2 | . | .
C=C1c2cc3c(cc2NC(=S)N1Cc1ccccc1)OCO3 | -1 | 1 | . | 0 | 86* | -2 | 65* | 145*
Cc1cc2nn(-c3cccc4ccccc34)nc2cc1N | 0 | 3 | 0 | 0 | 82* | 2 | 110* | 21*
CC(C)N(C(=O)CSc1nnnn1-c1ccc2c(c1)OCO2)C(C)C | -1 | -2 | . | -1 | 13 | -1 | . | .
O=[N+]([O-])c1cccc(NC(=S)Nc2nc(-c3ccccc3Cl)cs2)c1 | -1 | -1 | -1 | 1 | 87* | 2 | 56* | 23*
O=S(=O)(Nc1ccc(-c2nc3cccnc3s2)cc1)c1cc(F)ccc1F | -1 | 3 | 1 | 1 | 38 | 1 | . | .
CCOc1ncccc1C(=O)Nc1ccc(Cl)cc1 | -1 | 4 | -2 | 0 | 117* | 2 | 122* | 19*
Cc1ccc2c(c1)c1nc3ccccc3nc1n2C | 1.9* | 5 | 4.5* | 0 | 88* | 5.9* | 117* | .
CCOc1ccc(NC(=O)Nc2cccc(C)n2)cc1 | -1 | 4 | 1 | 0 | 80* | 1 | 71* | 18*
Cn1c(/C=C/c2cccc([N+](=O)[O-])c2)nc2ccccc2c1=O | -1 | 0 | 1 | -1 | 93* | -1 | 0 | 12*
CCn1c(SCC(=O)N2CCCCCC2)nc2c([nH]c3ccccc32)c1=O | 0 | 1 | 0 | 1 | 128* | 5 | 102* | 182*
Cc1ccc(S(=O)(=O)c2ncccc2[N+](=O)[O-])cc1 | -2 | -1 | -5 | -2 | 6 | -1 | . | .
Nc1n[nH]c(-c2cccc([N+](=O)[O-])c2)n1 | 1 | -1 | 0 | 0 | 34 | 1 | . | .
O=C(c1cccc(S(=O)(=O)N2CCc3ccccc32)c1)N1CCN(c2ccccn2)CC1 | -2 | -9 | -6 | -1 | 80* | -1 | 93* | 200*

Source: PubChem
